Results with a measured potency or affinity are listed apart. Inconclusive results are not listed. Calls of active or inactive are those of the source.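 The calls were made as follows: active = in every test run, a fitted half-maximal concentration for signal decrease at or below twice the highest tested concentration; inconclusive = runs disagree, flat 30 to 70% decrease, or poor fit; inactive = the rest.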
test: activation of miR-122 Renilla sensor silencing – cell-based, Huh7 psiCHECK-miR122, Renilla luciferase, cherry-picked, dose response (AID 651956); conditions: Huh7 psiCHECK-miR122 Renilla luciferase reporter, 48 h; series mostly up to 35 µM; activity change, negative = signal decrease: at the top concentration;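 also: Renilla luciferase from a miR-122 sensor reporter so lower signal means miR-122 activation; 0% = median neutral control wells and -100% = median positive control wells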

Row | Structure (SMILES) | activity change, negative = signal decrease
1 | CCN(C[C@H]1[C@H](c2ccccc2)[C@H](CO)N1C(=O)COC)S(C)(=O)=O | -18.1% (inactive)
2 | CC(=O)Oc1ccc2c(c1)C(=O)c1ccccc1CO2 | 46.6% (inactive)
3 | Cc1ccc(C2CC(C(F)(F)F)n3nc(C(=O)NCc4ccco4)cc3N2)cc1 (stereo not given) | -13.8% (inactive)
4 | CCN(CC)CCOc1cccc(C(C)C)c1 | 5.69% (inactive)
5 | CC(=O)N1[C@H](CO)[C@H](c2ccccc2)[C@@H]1CN(C(=O)c1ccc(F)cc1)C(C)C | 6.99% (inactive)
6 | COC(=O)C[C@@H]1CC[C@H]2[C@@H](COc3ccc(NC(=O)c4ccc(C(F)(F)F)cc4)cc3C(=O)N2C)O1 | 85.2% (inactive)
7 | CCNC(=O)Nc1ccc2c(c1)C(=O)N(C)[C@H]1CC[C@@H](CC(=O)NCCOC)O[C@@H]1CO2 | 128% (inactive)
8 | NC(=O)c1csc(-c2ccncc2)n1 | 38.7% (inactive)
9 | CCOc1ccc(-c2nnc(SCC(=O)Nc3ccc4c(c3)c3ccccc3n4CC)n2N)cc1 | 71.1% (inactive)
10 | C/C=C/c1ccc([C@H]2[C@@H](CO)N(C(=O)CC)[C@H]2CNC(=O)CC)cc1 | 7.81% (inactive)
11 | CCNC(=O)Nc1ccc2c(c1)C(=O)N(C)[C@H]1CC[C@H](CC(=O)Nc3ccccc3F)O[C@@H]1CO2 | 74.2% (inactive)
12 | CCC(=O)Nc1ccc2c(c1)C(=O)N(C)[C@@H]1CC[C@H](CC(=O)Nc3cccc(OC)c3)O[C@@H]1CO2 | -15.5% (inactive)
13 | C[C@H](CO)N1C[C@H](C)[C@@H](CN(C)Cc2ccc(C(F)(F)F)cc2)Oc2ccc(NS(=O)(=O)c3ccc(Cl)cc3)cc2CC1=O | -112% [at 30 µM] (inactive)
14 | CNC(=O)c1nc(C)n(-c2cc(Cl)cc(Cl)c2)n1 | 104% (inactive)
15 | O=C(Cn1c(=O)c2ccccc2n(CC(=O)N2CCCCC2)c1=O)N1CCCCC1 | -13.5% (inactive)

Source: PubChem BioAssay AID651956 (Broad Institute, 2012)
